# PLK1 kinase inh: human PLK1 kinase inhibitors, primary screen, biochemical, TR-FRET. inhibition, % at 10 µM. AID 619, 2007. recombinant PLK1 kinase, TR-FRET peptide phosphorylation. 97,000 tested, 0.53% active. Serine/threonine-protein kinase PLK1 (Homo sapiens), P53350;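 active = inhibition of 50% or more in the single-concentration screen; inactive = inhibition below 50%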;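 also: 0% = DMSO max control and 100% = H-89 dihydrochloride min control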
# ERb coact inh: inhibitors of ERβ-SRC1 coactivator interaction, primary screen, biochemical, TR-FRET, ERβ LBD, SRC-1 peptide. TR-FRET ER-beta LBD / SRC1-Cy5 peptide binding; receptor agonist-loaded with 1 µM estradiol. inhibition, % at 25.6 µM. 86,000 tested, 1.3% active. AID 633, 2007;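 active = compounds whose percent inhibition of the receptor-coactivator binding signal exceeds about 50% in the single-dose screen, limit read from the data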;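 also: 0% = receptor plus peptide wells without compound and 100% = peptide-only wells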
# Plk1 PBD FP: Plk1 polo box domain binding inhibitors, primary screen, biochemical, fluorescence polarization; Serine/threonine-protein kinase PLK1 (Homo sapiens), P53350; Plk1 PBD phosphopeptide binding; AID 693, 2007; 97,000 tested, 0.13% active; inhibition, %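 (tested at about 20 µM)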; in the data active = inhibition above about 34%, passing the limit was not always enough
# ERa SRC1 inh: ERα–SRC-1 coactivator interaction inhibitors, primary screen, biochemical, TR-FRET, ERα LBD, estradiol-bound; Estrogen receptor (Homo sapiens), P03372; TR-FRET ER-alpha LBD / SRC-1 peptide; inhibition, % at 25.6 µM; 86,000 tested, 1.7% active; AID 629, 2007; in the data active = inhibition above about 50%;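 also: 0% = receptor plus peptide control and 100% = peptide only without receptor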
# ERa coact pot: enhancers of ERα–SRC-1 coactivator binding, primary screen, biochemical, TR-FRET, ERα LBD, low estradiol; AID 639, 2007; 86,000 tested, 1.3% active; TR-FRET ERalpha-LBD/SRC-Cy5 coactivator binding, 2 h; 100 = basal binding, no effect; coactivator binding (% of control), % at 25.6 µM; Estrogen receptor (Homo sapiens), P03372; in the data active = activity above about 200%;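 also: binding measured in presence of low estradiol as agonist stimulus; 0% = peptide alone without receptor and 100% = receptor with peptide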
# Smad3 inh: Smad3/FoxH1 peptide binding inhibitors, primary screen, biochemical, TR-FRET. Mothers against decapentaplegic homolog 3 (Homo sapiens), P84022. TR-FRET Smad3/Dy647-FoxH1 peptide binding, europium anti-His. inhibition, % at 25 µM. 88,000 tested, 0.29% active;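 active = compounds that reduce the energy-transfer binding signal between the protein and its labelled peptide by more than half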;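 also: 0% = Smad3 plus labelled peptide maximal FRET and 100% = peptide-only background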
# Target sequence (P84022 whole entry, looked up): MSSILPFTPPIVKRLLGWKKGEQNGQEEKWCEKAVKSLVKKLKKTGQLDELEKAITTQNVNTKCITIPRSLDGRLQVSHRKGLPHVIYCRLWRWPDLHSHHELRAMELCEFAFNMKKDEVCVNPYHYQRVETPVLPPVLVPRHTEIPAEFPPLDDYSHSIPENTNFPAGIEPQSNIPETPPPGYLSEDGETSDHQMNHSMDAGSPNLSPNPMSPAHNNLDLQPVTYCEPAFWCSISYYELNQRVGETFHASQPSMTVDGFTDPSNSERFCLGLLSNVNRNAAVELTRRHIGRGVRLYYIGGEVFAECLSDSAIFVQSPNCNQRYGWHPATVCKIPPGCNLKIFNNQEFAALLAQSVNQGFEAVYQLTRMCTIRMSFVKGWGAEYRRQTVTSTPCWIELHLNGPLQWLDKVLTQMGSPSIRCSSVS
# * = called active by the depositor; nt = no result given; + = active, no number; [ ] = dose if it differs, or a comment. An excerpt weighted towards active compounds, which were near 3.3% of everything screened.
SMILES,PLK1 kinase inh,ERb coact inh,Plk1 PBD FP,ERa SRC1 inh,ERa coact pot,Smad3 inh
Cc1ccc(/C=c2/sc3nnc(-c4ccccc4Cl)n3c2=O)o1,-11,44,-4,58*[fluorescence artefact?],42,0
CSc1nc2ccc3nc(NC(=O)c4ccccc4)sc3c2s1,-41,48,-16,55*[fluorescence artefact?],223*[fluorescence artefact?],3
CC(c1ccccc1)C1CC(=O)N(C2CCCCC2)C1=O (stereo not given),-8,3,-31,-2,97,54*
CC(c1ccccc1F)n1cc(C(=O)NCCc2ccco2)nn1 (stereo not given),2,-5,8,-24,112,6
COc1ccc(-c2nc(Cn3c(SCc4ccccc4F)nc4ccncc43)c(C)o2)cc1,-15,21,13,-2,458*[fluorescence artefact?],-7
NC(=O)c1cccc2c1C(=O)N(C1CCCCC1)C2,-13,53*,-22,53*[fluorescence artefact?],54,5
Nc1nc(SC/C=C/C2CCCCC2)c2[nH]cnc2n1,nt,nt,nt,nt,nt,-5
Cc1c(CNCc2cccs2)c(C(=O)O)c(C)n1Cc1ccccc1,-10,-6,0,-3,229*[fluorescence artefact?],7
Cc1ccc(F)cc1NC(=O)c1cccc2nccnc12,-2,-21,16,2,370*,3
COc1ccc(N(CC(=O)O)N=O)cc1,nt,nt,nt,nt,nt,20
CCCC1(C(=O)O)NC(c2ccccc2O)C2C(=O)N(Cc3ccccc3)C(=O)C21 (stereo not given),-15,-3,23,6,115,-8
O=C(O)c1cccc(-n2cccc2/C=N/O)c1,-12,77*[fluorescence artefact?],20,76*[fluorescence artefact?],46,40
O=c1[nH]c2[nH]c(=S)[nH]c(=S)c2[nH]1,nt,nt,nt,nt,nt,68*
Fc1ccc(Cn2nnnc2CN2CCN(C3CCCCC3)CC2)cc1,-4,1,-2,-4,218*[fluorescence artefact?],1
COc1ccc(-c2cc3ccccc3oc2=O)cc1NC(=O)c1ccc(Br)o1,-11,6,-2,66*[fluorescence artefact?],231*,-312
CCCCCCN=CC1=C(O)C(C(=O)OC)C(C)(C)CC1=O (stereo not given),-24,60*,6,42,54,9
CC(C)(C)OC(=O)N1CCN(c2ccc(NC(=O)Cn3nnc(-c4ccccc4)n3)cc2)CC1,-2,50*,4,31,44,9
CC(=O)c1ccc(OCC(O)CN2CCN(Cc3ccccc3)CC2)cc1 (stereo not given),65*,0,0,-7,114,3
COC(=O)c1sccc1NC(=O)c1ccc(OC)c(OC)c1,4,8,25,0,145,-10
O=C(COC(=O)c1ccccc1NC(=O)c1ccco1)NCC1CCCCC1,-11,nt,-22,nt,nt,nt
CCn1c(=S)sc2c(=O)[nH]c(C)nc21,58*,-7,7,4,98,1
CCN(CC)c1ccc(-c2nn3c(-c4ccccc4OC)nnc3s2)cc1,-19,15,14,3,366*,-8
N#Cc1cc2c(nc1SC1CCCCC1O)CCCC2 (stereo not given),-9,-14,2,-6,100,93*
CC(=O)Nc1ccc2oc(-c3cc(F)c(F)cc3Cl)nc2c1,-2,-6,-1,-1,123,4
CC1(C)Cc2c(C#N)c(N3CCCC3)nc(-c3ccco3)c2CO1,51*,2,-21,-5,68,17
SMILES,PLK1 kinase inh,ERb coact inh,Plk1 PBD FP,ERa SRC1 inh,ERa coact pot,Smad3 inh
COc1ccccc1NC(=O)c1c(NC(=O)c2ccco2)sc2c1CCC2,-3,34,-11,70*[fluorescence artefact?],177,0
Nc1nc2c(C(=O)NCc3cccs3)nnn2c2cccc(Cl)c12,nt,nt,nt,nt,nt,4
O=C1Nc2ccc(S(=O)(=O)NCc3ccccn3)c3cccc1c23,-45,61*[fluorescence artefact?],-15,33,81,-10
CN(C)c1ccc(-c2nn3c(-c4ccc(Cl)cc4Cl)nnc3s2)cc1,nt,64*[fluorescence artefact?],nt,85*[fluorescence artefact?],51,27
C[N+](C)(C)CCCSc1nc2ccccc2[nH]1,nt,nt,nt,nt,nt,20
Cc1ccc(-n2nc3ccc(NC(=O)c4ccco4)cc3n2)cc1,-8,47,11,71*[fluorescence artefact?],196,1
C=CCn1c(SCC(=O)NCc2ccccc2)nnc1C1CCCCC1,-11,-2,6,3,113,1
CSc1cc(-c2ccc(Cl)cc2)n(Cc2ccccc2)c(=O)c1C#N,-53,35,-18,54*[fluorescence artefact?],164,-16
COc1cc(NC(=O)NCc2ccncc2)cc(OC)c1OC,2,-8,20,-11,133,11
NNC(=O)CCc1ccc2ccc3ccccc3c2c1,nt,nt,nt,nt,nt,36
Cc1c(C(=O)Nc2nccs2)sc2nc(-c3cccs3)cc(C(F)(F)F)c12,-7,7,3,17,84,-22
Cc1ccc(CNC(=O)c2cn(C3CCCCC3)c(=O)c3c2c2ccccc2n3C)o1,-48,13,-22,0,74,-11
O=S(=O)(O)[C@@H](CO)c1ccccc1 (tested in a mixture with another compound),nt,nt,nt,nt,nt,7
CCOC(=O)CC1=C(C(=O)OCC)C(c2cccs2)C(C#N)=C(N)O1 (stereo not given),1,-2,-19,93*[fluorescence artefact?],91,6
CC(C)(C)CNCCO,nt,nt,nt,nt,nt,-8
Cc1ccc2nc(Nc3nc(=O)c4ccccc4n3C)nc(C)c2c1,nt,43,nt,60*,71,-15
CC(CCC(=O)O)(c1cc(Br)c(O)c(Br)c1)c1cc(Br)c(O)c(Br)c1,nt,nt,nt,nt,nt,44
Cc1ccc(C)c(NC(=S)NC(NC(=O)N(C)C)C(Cl)(Cl)Cl)c1 (stereo not given),-14,nt,8,nt,nt,nt
CC(C)C(=O)Nc1ccc2oc(-c3cc(F)c(F)cc3Cl)nc2c1,-9,13,-5,5,217*,3
Cc1ccccc1CSCC(=O)NC(=O)NCc1ccco1,nt,40,nt,55*,82,-15
NS(=O)(=O)c1cccnc1Nc1c(Cl)cccc1Cl,-6,nt,7,nt,nt,nt
CCOC(=O)c1c(C)[nH]c(C(=O)CSc2nnnn2-c2ccc(C)cc2)c1C,1,0,-24,-2,123,4
N#CC1=C(N)OC2=C(C(=O)CCC2)C1C1C=CCCC1 (stereo not given),1,nt,-28,nt,nt,nt
